The values that follow come from paper PMC7862700, “An all-to-all approach to the identification of sequence-specific readers for epigenetic DNA modifications on cytosine”.

Assay in all cases: DAPPL (digital affinity profiling via proximity ligation, sequencing); 10 mM Tris-HCl pH 7.5, 50 mM NaCl, 1 mM DTT, 4% glycerol, room temperature, 30 min; GST-TFs on glutathione beads, 16-mer random dsDNA library, 0.1% formaldehyde crosslink after washing; high values mean tight binding
Common to all, as to settings: protein: recombinant; tags: N-terminal GST; dsDNA, one strand shown

In one experiment the target is T1, ELK1 (Homo sapiens, UniProt P19419 1-428).
T1 sequence: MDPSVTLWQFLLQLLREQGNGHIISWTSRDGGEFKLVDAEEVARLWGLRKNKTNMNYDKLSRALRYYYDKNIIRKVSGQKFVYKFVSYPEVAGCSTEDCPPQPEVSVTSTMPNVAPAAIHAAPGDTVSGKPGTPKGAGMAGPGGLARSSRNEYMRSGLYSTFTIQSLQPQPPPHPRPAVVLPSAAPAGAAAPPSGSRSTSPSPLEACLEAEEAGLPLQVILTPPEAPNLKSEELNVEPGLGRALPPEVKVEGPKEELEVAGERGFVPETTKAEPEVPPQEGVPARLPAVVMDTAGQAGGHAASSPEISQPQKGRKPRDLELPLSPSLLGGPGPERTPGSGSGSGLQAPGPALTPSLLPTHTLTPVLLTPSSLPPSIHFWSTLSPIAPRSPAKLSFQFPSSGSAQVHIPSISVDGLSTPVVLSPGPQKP
The method, boiled down:
(§1)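 Binding signal is each hexamer's read frequency for a factor divided by its frequency in the tag-only sample. The factors were GST-fused human transcription factors from yeast, captured on glutathione beads, DNA-barcoded and pooled with that sample. Pools were incubated with 200 nmole of a random double-stranded 16-mer DNA library in Tris/NaCl/DTT/glycerol buffer at room temperature for 30 min, then washed, crosslinked with 0.1% formaldehyde, proximity-ligated with BsaI/T4 ligase (1 h, 37 °C), PCR-amplified and sequenced on an Illumina NextSeq500.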

The target in another experiment is T2, GABPA (Homo sapiens, UniProt Q06546 1-454).
T2 sequence: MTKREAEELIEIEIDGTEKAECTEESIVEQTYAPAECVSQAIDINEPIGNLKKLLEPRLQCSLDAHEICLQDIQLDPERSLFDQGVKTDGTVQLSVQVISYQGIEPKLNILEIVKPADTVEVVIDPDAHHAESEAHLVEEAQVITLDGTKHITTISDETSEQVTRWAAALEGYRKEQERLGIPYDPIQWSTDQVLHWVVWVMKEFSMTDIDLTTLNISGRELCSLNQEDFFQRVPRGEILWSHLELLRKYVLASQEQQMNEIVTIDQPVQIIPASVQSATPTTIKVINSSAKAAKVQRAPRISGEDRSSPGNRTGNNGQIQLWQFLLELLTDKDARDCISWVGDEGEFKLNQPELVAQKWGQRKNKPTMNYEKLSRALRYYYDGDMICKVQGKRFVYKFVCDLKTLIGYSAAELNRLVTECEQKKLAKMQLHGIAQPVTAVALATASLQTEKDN
The method, boiled down: as §1

The target of another experiment is T3, ERG (Homo sapiens, UniProt P11308 1-479).
T3 sequence: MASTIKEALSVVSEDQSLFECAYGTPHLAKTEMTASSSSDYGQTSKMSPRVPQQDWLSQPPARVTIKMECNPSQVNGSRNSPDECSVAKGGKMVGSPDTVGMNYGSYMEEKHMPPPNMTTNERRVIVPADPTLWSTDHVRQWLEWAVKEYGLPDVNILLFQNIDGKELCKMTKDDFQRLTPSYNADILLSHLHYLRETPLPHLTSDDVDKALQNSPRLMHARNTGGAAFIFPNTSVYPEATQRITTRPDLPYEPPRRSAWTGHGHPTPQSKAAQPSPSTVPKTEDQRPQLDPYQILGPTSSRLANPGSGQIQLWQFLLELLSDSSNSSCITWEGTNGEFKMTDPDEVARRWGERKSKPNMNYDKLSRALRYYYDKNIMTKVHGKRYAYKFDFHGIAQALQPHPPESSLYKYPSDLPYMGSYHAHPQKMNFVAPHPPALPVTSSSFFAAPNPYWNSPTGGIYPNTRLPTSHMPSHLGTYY
The gist of the method: as §1

The target of another experiment is ELF1 (Homo sapiens, UniProt P32519 1-619). The gist of the method: as §1
The target of the next experiment is SPIB (Homo sapiens, UniProt Q01892 1-262). The gist of the method: as §1
For another experiment, the target named is ELF4 (Homo sapiens, UniProt Q99607 1-663). The gist of the method:
as §1

The target in the next experiment is T4, ELK4 (Homo sapiens, UniProt P28324-2 1-405).
T4 sequence: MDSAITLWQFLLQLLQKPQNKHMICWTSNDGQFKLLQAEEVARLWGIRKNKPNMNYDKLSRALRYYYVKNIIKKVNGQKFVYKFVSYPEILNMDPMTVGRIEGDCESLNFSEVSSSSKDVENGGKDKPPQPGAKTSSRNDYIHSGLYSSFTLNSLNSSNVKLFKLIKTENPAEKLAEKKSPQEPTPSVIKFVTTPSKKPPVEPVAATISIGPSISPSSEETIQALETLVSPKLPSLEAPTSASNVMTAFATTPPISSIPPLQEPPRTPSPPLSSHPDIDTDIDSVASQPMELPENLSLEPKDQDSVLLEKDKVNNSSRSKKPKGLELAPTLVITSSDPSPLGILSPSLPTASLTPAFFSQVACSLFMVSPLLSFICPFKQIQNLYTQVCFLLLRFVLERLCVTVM
The method, boiled down: as §1

A further experiment deals with T5, ELF3 (Homo sapiens, UniProt P78545 1-371).
T5 sequence: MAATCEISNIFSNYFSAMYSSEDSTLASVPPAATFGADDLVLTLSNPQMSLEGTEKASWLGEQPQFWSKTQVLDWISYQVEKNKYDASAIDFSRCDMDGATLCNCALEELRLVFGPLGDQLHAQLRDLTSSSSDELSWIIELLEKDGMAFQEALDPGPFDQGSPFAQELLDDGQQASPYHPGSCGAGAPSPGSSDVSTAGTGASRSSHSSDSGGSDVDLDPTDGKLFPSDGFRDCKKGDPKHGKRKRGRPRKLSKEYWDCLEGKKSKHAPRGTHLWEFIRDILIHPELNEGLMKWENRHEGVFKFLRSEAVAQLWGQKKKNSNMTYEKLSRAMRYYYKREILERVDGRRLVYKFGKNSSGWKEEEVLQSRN
The gist of the method:
as §1

The next experiment has as its target T6, ERF (Homo sapiens, UniProt P50548 1-548).
T6 sequence: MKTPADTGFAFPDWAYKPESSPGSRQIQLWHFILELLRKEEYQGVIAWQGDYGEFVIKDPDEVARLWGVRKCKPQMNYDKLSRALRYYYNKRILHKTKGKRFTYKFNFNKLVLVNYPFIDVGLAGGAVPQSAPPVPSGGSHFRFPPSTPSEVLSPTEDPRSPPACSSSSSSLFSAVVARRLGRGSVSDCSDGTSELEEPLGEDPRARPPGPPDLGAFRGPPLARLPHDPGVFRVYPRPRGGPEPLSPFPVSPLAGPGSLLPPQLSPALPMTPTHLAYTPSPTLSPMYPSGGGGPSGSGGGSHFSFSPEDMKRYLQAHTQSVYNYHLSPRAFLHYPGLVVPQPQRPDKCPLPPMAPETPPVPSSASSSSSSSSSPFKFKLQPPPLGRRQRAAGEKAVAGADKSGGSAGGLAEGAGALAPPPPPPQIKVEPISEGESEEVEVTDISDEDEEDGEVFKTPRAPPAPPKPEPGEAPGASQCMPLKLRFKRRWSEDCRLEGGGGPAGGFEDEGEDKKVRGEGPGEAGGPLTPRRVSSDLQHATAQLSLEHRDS
The method, boiled down:
as §1

In another experiment the target is T7, ETV3L (Homo sapiens, UniProt Q6ZN32 1-361).
T7 sequence: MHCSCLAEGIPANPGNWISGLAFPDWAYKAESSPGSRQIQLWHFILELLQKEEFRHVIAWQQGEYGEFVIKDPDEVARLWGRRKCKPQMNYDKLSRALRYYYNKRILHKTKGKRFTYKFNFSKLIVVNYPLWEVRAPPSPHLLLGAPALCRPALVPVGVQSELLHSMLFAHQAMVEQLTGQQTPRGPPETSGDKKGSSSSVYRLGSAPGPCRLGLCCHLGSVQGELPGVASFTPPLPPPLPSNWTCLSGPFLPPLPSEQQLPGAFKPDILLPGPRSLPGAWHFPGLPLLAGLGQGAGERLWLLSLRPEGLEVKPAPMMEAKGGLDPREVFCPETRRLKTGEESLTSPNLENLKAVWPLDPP
The method, boiled down: as §1

The target in another experiment is T8, SPDEF (Homo sapiens, UniProt O95238 1-335).
T8 sequence: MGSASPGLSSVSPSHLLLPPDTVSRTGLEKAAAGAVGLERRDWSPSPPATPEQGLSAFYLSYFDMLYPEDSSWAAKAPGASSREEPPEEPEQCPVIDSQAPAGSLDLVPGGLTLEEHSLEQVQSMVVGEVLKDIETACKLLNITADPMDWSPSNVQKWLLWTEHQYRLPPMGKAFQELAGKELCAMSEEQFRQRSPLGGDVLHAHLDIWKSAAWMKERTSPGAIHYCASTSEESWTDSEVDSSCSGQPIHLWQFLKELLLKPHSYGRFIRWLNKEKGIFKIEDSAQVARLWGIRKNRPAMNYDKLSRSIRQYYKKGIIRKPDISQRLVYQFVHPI
The gist of the method:
as §1

A further experiment has as its target T9, ETV3 (Homo sapiens, UniProt P41162-2 1-143).
T9 sequence: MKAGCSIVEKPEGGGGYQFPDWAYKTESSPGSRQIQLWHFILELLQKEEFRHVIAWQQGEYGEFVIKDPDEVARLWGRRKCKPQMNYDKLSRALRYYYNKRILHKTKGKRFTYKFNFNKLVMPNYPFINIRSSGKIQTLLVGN
The gist of the method:
as §1

The next experiment addresses ETV6 (Homo sapiens, UniProt P41212 1-452). The gist of the method:
as §1

Chain of ETV6 (P41212 whole entry): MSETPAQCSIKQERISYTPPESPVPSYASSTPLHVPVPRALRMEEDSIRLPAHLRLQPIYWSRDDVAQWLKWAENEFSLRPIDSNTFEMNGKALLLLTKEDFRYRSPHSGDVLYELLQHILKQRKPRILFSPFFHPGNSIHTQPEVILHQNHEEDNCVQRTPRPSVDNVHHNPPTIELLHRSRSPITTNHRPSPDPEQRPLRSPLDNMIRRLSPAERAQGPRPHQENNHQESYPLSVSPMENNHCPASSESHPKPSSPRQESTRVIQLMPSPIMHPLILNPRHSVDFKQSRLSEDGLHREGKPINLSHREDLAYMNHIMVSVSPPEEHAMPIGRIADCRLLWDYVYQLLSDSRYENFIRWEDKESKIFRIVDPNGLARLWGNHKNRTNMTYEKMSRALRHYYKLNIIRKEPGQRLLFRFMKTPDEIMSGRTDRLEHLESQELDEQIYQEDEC
Chain of ELF4 (Q99607 whole entry): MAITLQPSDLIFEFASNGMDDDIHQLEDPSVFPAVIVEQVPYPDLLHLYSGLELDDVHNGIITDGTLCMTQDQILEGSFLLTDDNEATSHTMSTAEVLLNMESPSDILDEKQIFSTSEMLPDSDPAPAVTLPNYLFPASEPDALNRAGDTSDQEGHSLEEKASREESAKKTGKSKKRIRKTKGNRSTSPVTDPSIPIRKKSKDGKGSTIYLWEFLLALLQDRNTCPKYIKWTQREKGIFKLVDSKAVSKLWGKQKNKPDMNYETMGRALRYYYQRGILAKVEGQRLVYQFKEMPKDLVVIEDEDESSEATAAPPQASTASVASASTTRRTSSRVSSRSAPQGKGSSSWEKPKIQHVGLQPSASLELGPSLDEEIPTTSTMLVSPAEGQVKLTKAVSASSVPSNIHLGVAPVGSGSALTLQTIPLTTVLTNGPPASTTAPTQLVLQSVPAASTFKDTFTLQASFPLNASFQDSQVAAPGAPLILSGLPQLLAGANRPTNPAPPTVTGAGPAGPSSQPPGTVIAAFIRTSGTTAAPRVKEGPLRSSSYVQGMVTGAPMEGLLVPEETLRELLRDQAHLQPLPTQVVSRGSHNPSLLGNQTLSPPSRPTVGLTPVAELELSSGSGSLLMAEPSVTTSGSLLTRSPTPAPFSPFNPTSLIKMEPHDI
Chain of SPIB (Q01892 whole entry): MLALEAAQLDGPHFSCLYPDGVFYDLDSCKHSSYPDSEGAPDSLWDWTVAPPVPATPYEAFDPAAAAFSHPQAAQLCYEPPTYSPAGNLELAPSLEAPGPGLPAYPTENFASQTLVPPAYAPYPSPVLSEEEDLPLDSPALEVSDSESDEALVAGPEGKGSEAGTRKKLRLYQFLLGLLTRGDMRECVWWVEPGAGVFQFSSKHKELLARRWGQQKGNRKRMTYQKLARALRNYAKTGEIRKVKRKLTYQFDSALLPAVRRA
Chain of ELF1 (P32519 whole entry): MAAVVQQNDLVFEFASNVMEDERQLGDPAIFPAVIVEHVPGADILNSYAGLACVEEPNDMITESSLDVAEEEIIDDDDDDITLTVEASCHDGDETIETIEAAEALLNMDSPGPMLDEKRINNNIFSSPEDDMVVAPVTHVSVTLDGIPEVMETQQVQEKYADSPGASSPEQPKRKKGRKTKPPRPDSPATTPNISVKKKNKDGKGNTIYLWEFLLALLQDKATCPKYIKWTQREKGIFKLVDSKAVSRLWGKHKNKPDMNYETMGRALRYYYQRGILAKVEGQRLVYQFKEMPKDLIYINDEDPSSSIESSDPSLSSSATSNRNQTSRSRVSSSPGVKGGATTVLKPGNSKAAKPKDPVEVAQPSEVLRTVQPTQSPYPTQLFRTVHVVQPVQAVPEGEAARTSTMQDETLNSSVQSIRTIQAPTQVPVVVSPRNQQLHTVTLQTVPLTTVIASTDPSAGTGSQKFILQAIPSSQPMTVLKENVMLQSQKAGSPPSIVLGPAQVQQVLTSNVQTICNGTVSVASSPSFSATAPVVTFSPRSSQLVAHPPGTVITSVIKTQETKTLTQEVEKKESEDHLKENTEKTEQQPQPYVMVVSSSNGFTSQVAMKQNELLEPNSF

For CACCTG, the binding signal in the experiment with ELK1 was 1.06 fold enrichment (6-mer frequency, TF over GST control); with GABPA, 1.01 fold enrichment (6-mer frequency, TF over GST control); with ERG, 1.06 fold enrichment (6-mer frequency, TF over GST control); in the experiment with ELF1, 1.09 fold enrichment (6-mer frequency, TF over GST control); with SPIB, 1.03 fold enrichment (6-mer frequency, TF over GST control); with ELF4, 1.08 fold enrichment (6-mer frequency, TF over GST control). The binding signal with ELK4 is 1.09 fold enrichment (6-mer frequency, TF over GST control); in the experiment with ELF3, 1.05 fold enrichment (6-mer frequency, TF over GST control); with ERF, 1.07 fold enrichment (6-mer frequency, TF over GST control); with ETV3L, 1.05 fold enrichment (6-mer frequency, TF over GST control); with SPDEF it was 1.07 fold enrichment (6-mer frequency, TF over GST control); in the experiment with ETV3, 1.03 fold enrichment (6-mer frequency, TF over GST control). Also, the binding signal with ETV6 is 1.06 fold enrichment (6-mer frequency, TF over GST control).
